Rab9 prom act = activates the Rab9 promoter. Potency, µM (series often up to 9.22 µM), for inactives: at the highest dose activation, negative = inhibition, usual class: activators. 320,000 tested, 2.8% active. Huh7 Rab9 promoter-luciferase reporter, luminescence, 24 h; also: % of control where 0% means no effect; nearly all actives have a fitted effect of over 60% in size
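Huh7 cells stably carrying a Rab9 promoter-luciferase reporter, 1500 cells per well in OP-MEM I with 10% FBS, treated with compound 24 hours at 37C. Luciferase activity read by luminescence after 10 minutes with Amplite reagent.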
FLuc modulator = counter-screen for miR-21 project: firefly luciferase inhibitors or activators; P08659; purified FLuc, Km substrates, luminescence inhibition; Potency, µM (series often up to 57.5 µM), for the others: top-dose activity change, negative = inhibition, hits mostly inhibitors; 360,000 tested, 6.9% active;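 also: plate controls were vehicle for no effect and reference inhibitor for full effect; nearly all actives have a fitted effect of over 55% in size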
Target sequence (P08659 whole entry, looked up): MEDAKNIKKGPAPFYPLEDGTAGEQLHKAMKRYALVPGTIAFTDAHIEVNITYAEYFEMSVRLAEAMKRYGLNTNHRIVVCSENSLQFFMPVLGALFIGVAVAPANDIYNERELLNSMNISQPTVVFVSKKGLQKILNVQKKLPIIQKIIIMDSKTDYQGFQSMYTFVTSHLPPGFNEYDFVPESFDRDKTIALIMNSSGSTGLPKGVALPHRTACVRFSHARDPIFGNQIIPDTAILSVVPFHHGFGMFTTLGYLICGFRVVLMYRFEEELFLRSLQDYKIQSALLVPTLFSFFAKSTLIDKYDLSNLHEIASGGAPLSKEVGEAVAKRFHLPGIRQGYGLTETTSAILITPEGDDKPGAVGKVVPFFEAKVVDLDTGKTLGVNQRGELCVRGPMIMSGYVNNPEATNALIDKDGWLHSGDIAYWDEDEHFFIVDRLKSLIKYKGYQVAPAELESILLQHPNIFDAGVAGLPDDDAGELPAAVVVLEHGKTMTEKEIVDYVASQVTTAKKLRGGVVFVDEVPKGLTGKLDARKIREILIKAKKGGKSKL
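Purified P. pyralis luciferase, 10 nM final, with Km-level 10 uM D-luciferin and 10 uM ATP in 50 mM Tris acetate pH 7.5, 10 mM Mg acetate, 0.01% Tween-20, 0.05% BSA; 6-point qHTS titration about 60 µM downward; luminescence read.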
SMN2 splice enh = increases expression of the SMN2 splice variant | HEK293 SMN2-luciferase splicing reporter, luminescence, 30-36 h | Potency, µM (titrated, usually from 46.1 µM), for inactives: at the top dose activity change, positive = activation, hits mostly activators | 210,000 tested, 2.8% active; also: % of control where 0% means no effect; nearly all actives have a fitted effect of over 55% in size
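HEK293 cells carry an SMN2 […]–luciferase reporter in which exon 7 inclusion puts luciferase in frame. Cells were plated 10-12 h before compound addition, then incubated 30-36 h at 37C. ONE-Glo luminescence was read; sodium butyrate at 4.5 mM final served as control.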
NPC1 promoter act = activates the NPC1 promoter; Huh7 NPC1 promoter luciferase reporter, 24 h; 320,000 tested, 2.4% active; Potency, µM (highest dose often 9.22 µM), inactives show at the highest dose activation, actives largely listed as activators; also: % of control where 0% means no effect; nearly all actives have a fitted effect of over 60% in size
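Stable NPC1-promoter luciferase Huh7 line; cpd (DMSO) 24 h, 37 °C, 5% CO2; Amplite luciferase reagent 10 min RT; luminescence readout. qHTS format.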
ELG1 genotox = inducers of genotoxicity in HEK293T ELG1-luciferase cells | HEK293T ELG1-luciferase reporter, luminescence, 16 h | Potency, µM (highest dose often 46 µM), for the others: top-dose activity change, positive = activation, most hits filed as activators | 330,000 tested, 1.3% active; also: % of control where 0% means no effect; nearly all actives have a fitted effect of over 60% in size
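Screening used a luciferase reporter fused to human ELG1 in HEK293T cells. Luminescence was read on a CCD plate imager after 16 hr exposure and 30 min ONE-Glo incubation.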
ELG1 DNA repair = blocks ELG1-dependent DNA repair in HEK293T cells | HEK293T ELG1-luciferase reporter, luminescence, 16 h; DNA damage induced by 5-fluorouridine | Potency, µM (series often up to 46.1 µM), for inactives: at the highest dose activity change, negative = inhibition, usual class: inhibitors | 330,000 tested, 2.3% active | AID 504467; also: % is scaled to controls: 0 for no effect and ±100 for the full control effect; nearly all actives have a fitted effect of over 55% in size
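DMSO vehicle served as the neutral condition. Each well held 2,000 cells given 5-fluorouridine plus compound; after 16 hr at 37 °C/5% CO2, ONE-Glo was added and luciferase measured 30 min later.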
An asterisk follows results filed as active; u = inconclusive; x = no result given. An excerpt weighted towards active compounds, which were near 9.2% of everything screened. Calls follow the shape of the dose curve; as a rule, active = well fitted curve in the direction sought with a large enough effect; inconclusive = small, poorly fitted or top-dose-only effect, or another doubt; inactive = no such curve, though single readings can be large; an effect the other way counts as inactive or inconclusive. Potency is read from the fitted curve at half-maximal effect.

SMILES | Rab9 prom act | FLuc modulator | SMN2 splice enh | NPC1 promoter act | ELG1 genotox | ELG1 DNA repair
CCOc1cc(CNn2cn[nH]c2=S)cc(Cl)c1OCc1ccccc1F | -2% | 1% | -2% | -1% | -7% | -22%
CCOc1ccc(NC(=S)N2CCCC2)cc1 | 1% | -1% | x | -3% | 26% | 25%
COc1nc2c(C)cccc2cc1-c1noc(-c2ccncc2)n1 | -7% | -1% | x | 6% | 2% | 17%
Cc1cc(NC(=O)c2ccc3c(c2)OCO3)no1 | 1.6µM* | 11µM* | 11µM* | 2.5µM* | u | u
CCOC(=O)N1CCN(C(=O)c2ccc3c(c2)NC(=O)/C(=C\c2cccc(C)c2)S3)CC1 | -2% | -19% | x | -3% | -3% | -2%
O=C(NCCc1ccccc1Cl)c1ccc2c(c1)nc1n2CCOC1 | x | 4.8µM* | x | x | x | x
COc1cccc(-c2cc(C(F)(F)F)nc(-n3cc(Cl)cn3)n2)c1 | -3% | 2% | -42% | 0% | -14% | u
Cc1ccc(NC(=O)c2cccc(OCc3c(C)noc3C)c2)cc1 | 1% | 24µM* | -5% | 9% | 3% | 18%
Cc1cc2nc(C3CCN(C(=S)NCC(C)C)CC3)[nH]c2cc1C | -1% | 17µM* | -3% | 0% | 3% | -10%
O=C(NCc1ccco1)c1ccccc1-c1nc(-c2ccccc2)no1 | 0% | 27µM* | 7% | 1% | 6% | u
COc1ccccc1C(C)NC(=O)Cc1ccc(S(=O)(=O)N2CCOCC2)s1 (stereo not drawn) | -4% | 3% | x | 0% | 1% | -3%
Cc1cccc(N2CCN(C(=O)c3cccn3-c3nnc(N4CCCCC4)s3)CC2)c1C | x | -19% | x | x | x | x
O=C(Nc1cccc(S(=O)(=O)N2CCCCC2)c1)c1ccc(OCC2CCCO2)cc1 (stereo not drawn) | 4% | 15µM* | -67% | -5% | -18% | 13µM*
O=C(c1ccc2oc(CCCc3ccccc3)nc2c1)N1CCCCC1CO (stereo not drawn) | 6.3µM* | 24µM* | x | 4.5µM* | u | u
C/C(=N\NC(=O)c1ccc(COc2ccccc2)cc1)c1ccncc1 | u | -1% | -7% | -1% | 2% | -3%
CN(CC(=O)Nc1cccc(S(=O)(=O)N2CCCC2)c1)CC(=O)Nc1ccc(Cl)c(C(F)(F)F)c1 | -13% | 15% | x | -5% | -9% | 15µM*
O=C(Nc1ccc(Cl)cc1)/C(=C/c1ccc([N+](=O)[O-])cc1)c1nc2ccccc2s1 | -51% | u | -96% | -42% | -21% | u
C=CCSc1nc(C)c(CCCC)c(=O)[nH]1 | -4% | u | x | -9% | 1% | 9%
CCc1nc(N)c(C#N)c(-c2ccccc2OC)c1C | -5% | 0% | 10% | -3% | 3% | 1%
Cc1ccc(N/N=C/c2ccncc2)cc1 | 3.2µM* | 12µM* | x | u | u | u
Oc1c(/C=N/c2ccccn2)sc2ccccc12 | u | 0.54µM* | x | 22% | u | u
C(=C\n1nnc2ccccc21)/c1ccccn1 | 1.1µM* | 4.3µM* | x | 2µM* | u | u
COc1ncc2ncc(=O)n(CCC#N)c2n1 | x | x | 0% | x | x | x
CN=C1S/C(=C\c2ccc(SC)cc2)C(=O)N1C | 17% | 12µM* | x | u | 10µM* | u
Cc1ccc(NC(=O)NCCCN2CCCC2=O)cc1 | 12% | u | 12% | 11% | u | u
O=C(OCC(=O)N1CCOCC1)c1ccccc1Cc1ccccc1 | 3.2µM* | 9.5µM* | 11µM* | 1.6µM* | 13µM* | u
